This is an account of results in PubChem BioAssay AID540359 (Broad Institute, 2011).

Potency and affinity values are given separately. The source made the active and inactive calls. A call without a number means that no potency is given here. How the calls were made is not given here.

Chain of UDP-galactopyranose mutase (Mycobacterium tuberculosis (strain ATCC 25618 / H37Rv)) (P9WIQ1 whole entry, looked up): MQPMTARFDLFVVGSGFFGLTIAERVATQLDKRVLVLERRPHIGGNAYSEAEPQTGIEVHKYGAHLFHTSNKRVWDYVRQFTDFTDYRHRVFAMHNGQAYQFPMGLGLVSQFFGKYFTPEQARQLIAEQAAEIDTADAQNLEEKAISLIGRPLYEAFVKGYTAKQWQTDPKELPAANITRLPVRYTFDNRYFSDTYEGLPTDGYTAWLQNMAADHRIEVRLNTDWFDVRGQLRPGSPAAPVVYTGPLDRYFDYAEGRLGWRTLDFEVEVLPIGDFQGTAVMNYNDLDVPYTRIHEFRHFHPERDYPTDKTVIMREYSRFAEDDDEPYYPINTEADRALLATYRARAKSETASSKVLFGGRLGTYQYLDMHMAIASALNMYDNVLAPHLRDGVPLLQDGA

The assay concerns the target UDP-galactopyranose mutase (Mycobacterium tuberculosis (strain ATCC 25618 / H37Rv)) (UniProt P9WIQ1). Briefly: Mycobacterium tuberculosis UGM enzyme inhibition, dose response confirmation, purified biochemical assay (AID 540359). Conditions: plate reader activity; series mostly up to 50 µM.
For the molecule `Cc1ccc(NC(=O)/C(C#N)=C/c2ccc(C)s2)c(C)c1`, the call was inactive.

With `CCOC(=O)C1CCCN(C(=O)C2c3ccccc3Oc3ccccc32)C1` (stereo not drawn), the outcome was inactive.

Take `O=C(/C=C/c1ccc2c(c1)OCO2)c1c(O)n(CCc2ccccc2)c(=O)[nH]c1=O`: the outcome was inactive.

`CCOC(=O)c1c(C)nc2ccccc2c1C`: the outcome was inactive.

On to `CCOc1ccc(/C(CCC(=O)O)=N/NC(=O)c2cccc(S(=O)(=O)Nc3ccccc3OC)c2)cc1`, for which the molecule was called inactive.

For the molecule `O=C(COC(=O)COc1cccc(Br)c1)NCc1ccc2c(c1)OCO2`, the result was inactive.

For `COc1ccc(-n2c(O)c(/C=C3\C=Nc4ccc(Br)cc43)c(=O)[nH]c2=O)cc1`, the outcome was inactive.

Consider `N#CCCN(CCC#N)C(=O)C1c2ccccc2Oc2ccccc21`, for which the molecule was classed as inactive.

For `CC(N)=Nc1ccc([N+](=O)[O-])cc1`, the result was inactive.

As to `CCOC(=O)c1cnc2ccc(Cl)cc2c1NCCN(C)C`, the molecule was called inactive.

As to `N=c1n(CCN2CCCC2)c2ccccc2n1CC(O)c1ccco1` (stereo not drawn), the molecule was called inactive.

For the molecule `COc1ccccc1N1CCN(C2CCCN(C(=O)CCC(=O)N(C)C)C2)CC1` (stereo not drawn), the outcome was inactive.

Regarding `O=C(O)c1ccccc1C(=O)OCCCCOC(=O)c1ccccc1C(=O)O`, the result was inactive.

Regarding `O=c1[nH]c(=O)n(-c2ccc(F)cc2)c(O)c1/C=C1\C=Nc2ccccc21`, the molecule was classed as inactive.

Consider `CCOC(=O)CNc1ccc2c(c1)OCO2`, for which the call was inactive.

For `COc1ccc2c(c1)c1nc3ccccc3nc1n2CC(=O)OC(C)C`, the molecule was called inactive.

Regarding `O=C(Nc1ccccc1F)C(=Cc1sc(N2CCOCC2)nc1-c1ccccc1)C(=O)Nc1ccccc1F`, the call was inactive.

Turning to `CC(=O)N1CCN(S(=O)(=O)c2cccc(C(=O)NNC(=O)Cn3nc(C)cc3C)c2)CC1`, the outcome was inactive.

With `CCc1cc(C(=O)c2ccc(C)cc2)c(NC(=O)CCl)s1`, the call was inactive.

As for `COc1ccc(C(=O)NCC(=O)N2CCN(C(=O)c3ccco3)CC2)cc1[N+](=O)[O-]`, the molecule was called inactive.

On to `COc1ccc(N(CC(=O)N/N=C/c2ccc(-c3ccc([N+](=O)[O-])cc3)o2)S(=O)(=O)c2ccc(C)cc2)cc1`, for which the result was inactive.

As for `NC(=O)c1c(NC(=O)C2COc3ccccc3O2)sc2c1CCN(Cc1ccccc1)C2` (stereo not drawn), the molecule was called inactive.

Regarding `O=C(N=c1ccn(-c2nc3ccccc3nc2NS(=O)(=O)c2ccc(Cl)cc2)cc1)c1cccs1`, the call was inactive.

As for `CC(=O)NC(Cc1ccccc1)C(=O)OCC(=O)c1ccccc1` (stereo not drawn), the outcome was inactive.

As for `CCN(CC)CCCNC(=O)c1cc(Sc2nnc(C)s2)nc2ccccc12`, the molecule was classed as inactive.

On to `COc1cccc(/C=N/n2c(-c3ccco3)nc3ccccc3c2=O)c1OC`, for which the call was inactive.

Turning to `CN(CC(=O)NC1CC1)S(=O)(=O)c1ccc(Br)cc1`, the outcome was inactive.

With `COc1ccc(CCn2c(=N)c(S(=O)(=O)c3ccc(C)cc3)cc3c(=O)n4ccccc4nc32)cc1`, the molecule was called inactive.
